High-throughput results deposited in PubChem BioAssay by several laboratories.
Only some compounds are listed: those with a hit (about 2.3% of all), similar ones and a draw of the others.
MCL1-BIM inh: inhibitors of MCL1 binding to BIM-BH3, primary screen, biochemical, fluorescence polarization. Induced myeloid leukemia cell differentiation protein Mcl-1 (Homo sapiens), Q07820. AID 2057, 2009. hit rate 0.68% among 320,000. inhibition, % at 10.9 µM. GST-MCL1 / FITC-Bim-BH3 fluorescence polarization;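 active = inhibition above the mean inhibition of all tested compounds plus 3 SD, set per campaign, cut at about 40% in these data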;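 also: higher means more loss of mP so more displacement of Bim peptide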
Bim-Mcl-1: inhibitors of Bim peptide binding to Mcl-1, primary screen, biochemical, bead-based flow cytometry, multiplex; Induced myeloid leukemia cell differentiation protein Mcl-1 (Homo sapiens), Q07820; Bim peptide-Mcl-1 binding; inhibition, % at 10 µM; hit rate 0.1% among 190,000; AID 1009, 2008; in the data active = inhibition above about 40%
Mcl1-Noxa inh: Mcl-1/Noxa binding inhibitors, primary screen, biochemical, TR-FRET, 1536-well. TR-FRET Mcl-1/Noxa peptide binding, 2 h. Induced myeloid leukemia cell differentiation protein Mcl-1 (Homo sapiens), Q07820. hit rate 1.5% among 220,000. inhibition, % at 21.7 µM. AID 1022, 2008;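 active = compounds that cut the protein-peptide binding signal by more than 50% relative to plate controls in a single-dose test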;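 also: His-tagged Mcl-1 with rhodamine Noxa BH3 peptide and terbium anti-His antibody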
GLD-1 RNA inh: GLD-1/TGE RNA complex disruptors, primary screen, biochemical, fluorescence polarization | AID 2280, 2010 | purified GLD-1 + fluorescein TGE RNA | Female germline-specific tumor suppressor gld-1 (Caenorhabditis elegans), Q17339 | hit rate 0.44% among 320,000 | inhibition, % at 5.96 µM;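 active = percent inhibition above a per-plate cutoff, the plate mean of test compounds plus 3 SD, cut at about 30% in these data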
Target sequence (Q17339 whole entry, looked up): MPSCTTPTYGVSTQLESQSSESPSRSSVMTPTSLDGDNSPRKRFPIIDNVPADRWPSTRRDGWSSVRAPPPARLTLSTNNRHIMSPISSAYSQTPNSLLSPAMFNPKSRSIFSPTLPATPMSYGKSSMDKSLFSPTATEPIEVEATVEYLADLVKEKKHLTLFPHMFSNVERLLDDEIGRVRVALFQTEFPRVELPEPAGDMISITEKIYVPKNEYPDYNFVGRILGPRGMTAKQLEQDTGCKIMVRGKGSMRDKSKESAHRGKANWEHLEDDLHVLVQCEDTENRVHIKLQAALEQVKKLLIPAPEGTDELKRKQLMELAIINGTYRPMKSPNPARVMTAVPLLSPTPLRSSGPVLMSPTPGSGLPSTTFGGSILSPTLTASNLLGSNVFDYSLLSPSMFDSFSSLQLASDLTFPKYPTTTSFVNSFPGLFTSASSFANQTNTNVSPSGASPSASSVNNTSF
Bcl-xL primary: inhibitors of human Bcl-xL, primary screen, biochemical, fluorescence polarization, HTS; GST-Bcl-xL / FITC-Bim BH3 peptide fluorescence polarization; hit rate 0.7% among 320,000; inhibition, % at 10.9 µM; AID 2129, 2009; Bcl-2-like protein 1 (Homo sapiens), Q07817;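 active = inhibition above the mean of all tested compounds plus 3 SD, cutoff set per campaign, cut at about 30% in these data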;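 also: inhibitors lower millipolarization by displacing the labeled peptide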
Mcl1-Bid inh: Mcl-1/Bid binding inhibitors, primary screen, biochemical, TR-FRET, 1536-well | Induced myeloid leukemia cell differentiation protein Mcl-1 (Homo sapiens), Q07820 | TR-FRET Mcl-1/Bid-Dy647 peptide binding | inhibition, % at 21.7 µM | hit rate 0.97% among 220,000 | AID 1021, 2008;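 active = compounds that cut the binding signal by more than half at the single screening dose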;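 also: His-tagged Mcl-1 with europium anti-His antibody binding Bid BH3 peptide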
Of the large screens only hits and unclear results are named; the others gave an inactive call.

CCOC(=O)Cn1cnc2c(nnn2-c2ccc(F)cc2)c1=O	none (no result: Bim-Mcl-1, Mcl1-Noxa inh, Mcl1-Bid inh)
CC(=O)c1ccc(Oc2ccc(C(C)=O)cc2)cc1	Mcl1-Bid inh 99
CCOc1ccc(NC(=O)NCC2CCN(c3ccc(OC)cc3)C2)cc1 (centres undefined)	none
COc1cccc(/C=N/Nc2ncnc3c2[nH]c2ccc(C)cc23)c1OC	Mcl1-Noxa inh 100 (no result: Bim-Mcl-1)
CCc1ccc(NC(=O)NCC2CCN(c3ccc(OC)cc3)C2)cc1 (centres undefined)	Mcl1-Noxa inh 73 (no result: Bim-Mcl-1)
CC(C)c1nc2sc3c(=O)[nH]c(=S)[nH]c3c2c2c1CCCC2	Mcl1-Noxa inh 57 (no result: Bim-Mcl-1)
COc1ccc(-c2csc(Cc3nnc4n3CCCCC4)n2)cc1OC	Mcl1-Noxa inh 62, Mcl1-Bid inh 55
CCCCOC(=O)Nc1ccc(C(N)=O)cc1	none
CCOc1ccc2nc(C)cc(Nc3ccc(N4CCOCC4)cc3)c2c1	Mcl1-Noxa inh 62
CC1=Nc2cccc3cccc(c23)N1	Mcl1-Noxa inh 92.9
O=c1[nH]c2cc3c(cc2cc1CN(Cc1cccnc1)Cc1nnnn1Cc1ccco1)OCCO3	MCL1-BIM inh 44, Bcl-xL primary 34
CCCN1CCC(NC(=S)Nc2ccc([N+](=O)[O-])cc2)CC1	none
COc1cccc(=O)c2c(C)n(-c3cc(C)cc(C)c3)c(C)c12	none
Cc1ccc2nc(Cc3ccc(N)cc3)[nH]c2c1	none
CCCCOC(=O)Nc1ccc(N(C)C)cc1	Mcl1-Noxa inh 75
CCOC(=O)C(=CNNc1cccc(Cl)c1)C(=O)OCC	Mcl1-Noxa inh 52.2 (no result: Bim-Mcl-1)
COC(=O)/C=C/c1ccc2c(c1)OCO2	none
COc1ccc(-c2csc(NC(=S)NC(=O)c3ccco3)n2)cc1Br	none (no result: Bim-Mcl-1, Mcl1-Noxa inh, Mcl1-Bid inh)
O=C(CSc1nnc2c(n1)[nH]c1ccccc12)Nc1ccc2c(c1)OCO2	Mcl1-Noxa inh 82.9
CCN(CC)C(=O)c1sc2nc(N3CCOCC3)c3c(c2c1N)CCCC3	Mcl1-Noxa inh 58.6
COC(=O)C1=C(C)NC2=C(C1c1ccc(O)cc1)S(=O)(=O)c1ccccc12 (centres undefined)	none
Cc1cc(C(=O)NC2CCCCCC2)c2ccccc2n1	none (no result: MCL1-BIM inh, Bim-Mcl-1, Mcl1-Noxa inh, Bcl-xL primary, Mcl1-Bid inh)
N#CC(C(=O)Nc1ccc(Cl)c(Cl)c1)=C1Nc2ccccc2N1	Mcl1-Noxa inh 73, Mcl1-Bid inh 53
O=C(C1=C[C@@H](c2ccc(C(F)(F)F)cc2)C[C@@H](OCc2ccc(CO)cc2)O1)N1CCN(Cc2ccccc2)CC1	Mcl1-Noxa inh 80.9
COc1ccc(-n2c(O)c(/C=N/NS(=O)(=O)c3cc(C)ccc3C)c3ccccc3c2=O)cc1OC	Bcl-xL primary 54
C#Cc1ccc([C@@H]2C=C(C(=O)N3CCN(Cc4ccc5c(c4)OCO5)CC3)O[C@H](OCCCCO)C2)cc1	Mcl1-Bid inh 83.8
O=C(CSc1nc2ccc([N+](=O)[O-])cc2s1)c1ccc2ccccc2c1	none (no result: MCL1-BIM inh, Bim-Mcl-1, GLD-1 RNA inh, Bcl-xL primary)
CC(=O)CC1(C)OC(N)=C(C#N)C1(C#N)C#N (centres undefined)	GLD-1 RNA inh 56.8, Bcl-xL primary 45.4 (no result: Mcl1-Noxa inh, Mcl1-Bid inh)
N#CC(C(=O)Nc1cccc(Cl)c1)=C1Nc2ccccc2N1	none
COc1ccc(-n2cccc2/C=C2/NC(=O)N(c3cccc(Cl)c3)C2=O)cc1	none
COc1ccc(N2Cc3cccc(C(=O)NC(C)CCc4ccco4)c3C2=O)cc1 (centres undefined)	Mcl1-Noxa inh 65
Cc1ccc(Nc2nnc(SC/C(O)=C(\C#N)c3nc4ccccc4[nH]3)s2)c(C)c1	Mcl1-Noxa inh 69.5
CC(=O)Nc1nnc(SCc2cccc(F)c2)s1	Bcl-xL primary 47
O=S(=O)(Nc1nc2ccccc2nc1NCc1ccco1)c1ccc(Cl)cc1	none
